# According to the supplement of paper PMC8728848:
# This excerpt belongs to a sample that is enriched for the strongest signals.
# Assays:
# Test in all cases: glycan array binding signal (z-score within array); higher = stronger binding
# Conditions in all cases: glycan notation: IUPAC condensed, linker removed
# [1] = biological target: Fuc(a1-2)Gal(b1-3)GalNAc(b1-4)[Neu5Ac(a2-3)]Gal(b1-4)Glc
# In short: (§1)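 Columns mapping to the same glycan were averaged after glycan names were converted to IUPAC-condensed notation. The data come from 3228 arrays in the Consortium for Functional Glycomics database, limited to those with an available protein sequence. Binding is reported as a within-array Z-score averaged across arrays of one protein sequence and across linkers.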
# [2] = biological target: Fuc(a1-2)Gal(b1-3)[Fuc(a1-4)]GlcNAc(b1-3)[Fuc(a1-3)[Gal(b1-4)]GlcNAc(b1-6)]Gal(b1-4)Glc
# In short: as §1
# [3] = biological target: Fuc(a1-2)Gal(b1-4)GlcNAc(b1-2)Man(a1-3)[Fuc(a1-2)Gal(b1-4)GlcNAc(b1-2)Man(a1-6)]Man(b1-4)GlcNAc(b1-4)GlcNAc
# In short: as §1
# [4] = biological target: Fuc(a1-2)Gal(b1-4)GlcNAc(b1-2)Man(a1-3)[Fuc(a1-2)Gal(b1-4)GlcNAc(b1-2)Man(a1-6)]Man(b1-4)GlcNAc(b1-4)[Fuc(a1-6)]GlcNAc
# In short: as §1
# [5] = biological target: Fuc(a1-2)Gal(b1-4)GlcNAc(b1-3)Gal(b1-4)GlcNAc(b1-3)Gal(b1-4)GlcNAc
# In short: as §1
# [6] = biological target: Fuc(a1-2)Gal(b1-4)[Fuc(a1-3)]GlcNAc(b1-2)Man(a1-3)[Fuc(a1-2)Gal(b1-4)[Fuc(a1-3)]GlcNAc(b1-2)Man(a1-6)]Man(b1-4)GlcNAc(b1-4)GlcNAc
# In short: as §1
# [7] = biological target: Fuc(a1-2)Gal(b1-4)[Fuc(a1-3)]GlcNAc(b1-3)GalNAc
# In short: as §1
# [8] = biological target: Fuc(a1-2)[Gal(a1-3)]Gal(b1-4)GlcNAc
# In short: as §1
# [9] = biological target: Fuc(a1-2)[Gal(a1-3)]Gal(b1-4)GlcNAc(b1-2)Man(a1-3)[Fuc(a1-2)[Gal(a1-3)]Gal(b1-4)GlcNAc(b1-2)Man(a1-6)]Man(b1-4)GlcNAc(b1-4)GlcNAc
# In short: as §1
# [10] = biological target: Fuc(a1-2)[Gal(a1-3)]Gal(b1-4)GlcNAc(b1-2)Man(a1-3)[Fuc(a1-2)[Gal(a1-3)]Gal(b1-4)GlcNAc(b1-2)Man(a1-6)]Man(b1-4)GlcNAc(b1-4)[Fuc(a1-6)]GlcNAc
# In short: as §1
# [11] = biological target: Fuc(a1-2)[Gal(a1-3)]Gal(b1-4)[Fuc(a1-3)]GlcNAc(b1-3)GalNAc
# In short: as §1
# [12] = biological target: Fuc(a1-2)[GalNAc(a1-3)]Gal
# In short: as §1
# [13] = biological target: Fuc(a1-2)[GalNAc(a1-3)]Gal(b1-3)GalNAc(a1-3)[Fuc(a1-2)]Gal(b1-4)GlcNAc
# In short: as §1
# [14] = biological target: Gal(a1-3)Gal(b1-3)GlcNAc(b1-2)Man(a1-3)[Gal(a1-3)Gal(b1-3)GlcNAc(b1-2)Man(a1-6)]Man(b1-4)GlcNAc(b1-4)GlcNAc
# In short: as §1
# [15] = biological target: Gal(a1-3)Gal(b1-4)[Fuc(a1-3)]GlcNAc(b1-2)Man(a1-3)[Gal(a1-3)Gal(b1-4)[Fuc(a1-3)]GlcNAc(b1-2)Man(a1-6)]Man(b1-4)GlcNAc(b1-4)GlcNAc
# In short: as §1
# [16] = biological target: Gal(b1-3)GlcNAc(b1-2)Man(a1-3)[Gal(b1-3)GlcNAc(b1-2)Man(a1-6)]Man(b1-4)GlcNAc(b1-4)GlcNAc
# In short: as §1
# [17] = biological target: Gal(b1-3)GlcNAc(b1-2)Man(a1-3)[Gal(b1-3)GlcNAc(b1-2)Man(a1-6)]Man(b1-4)GlcNAc(b1-4)[Fuc(a1-6)]GlcNAc
# In short: as §1
# [18] = biological target: Gal(b1-3)[Fuc(a1-4)]GlcNAc(b1-3)Gal(b1-4)GlcNAc
# In short: as §1
# [19] = biological target: Gal(b1-3)[Neu5Ac(a2-6)]GlcNAc(b1-6)Gal(b1-4)Glc
# In short: as §1
# [20] = biological target: Gal(b1-4)GlcNAc(b1-3)Gal(b1-4)GlcNAc
# In short: as §1
# Gal4S(b1-4)GlcNAc = biological target: Gal4S(b1-4)GlcNAc
# In short: as §1
# Gal6S(b1-3)GlcNAc = biological target: Gal6S(b1-3)GlcNAc
# In short: as §1
# [21] = biological target: GalNAc(b1-3)Gal(a1-6)Gal(b1-4)Glc
# In short: as §1
# GalNAc(b1-4)GlcNAc = biological target: GalNAc(b1-4)GlcNAc
# In short: as §1
# GlcA(b1-3)GlcNAc = biological target: GlcA(b1-3)GlcNAc
# In short: as §1
# [22] = biological target: GlcNAc(a1-4)Gal(b1-4)GalNAc
# In short: as §1
# [23] = biological target: GlcNAc(a1-4)Gal(b1-4)GlcNAc(b1-3)Gal(b1-4)[Fuc(a1-3)]GlcNAc(b1-3)Gal(b1-4)[Fuc(a1-3)]GlcNAc
# In short: as §1
# [24] = biological target: GlcNAc(b1-4)[GlcNAc(b1-6)]GalNAc
# In short: as §1
# Man(a1-3)[Man(a1-6)]Man = biological target: Man(a1-3)[Man(a1-6)]Man
# In short: as §1
# [25] = biological target: Neu5Ac(a2-3)Gal(b1-3)[Neu5Ac(a2-3)Gal(b1-4)]GlcNAc
# In short: as §1
# [26] = biological target: Neu5Ac(a2-3)Gal(b1-4)GlcNAc(b1-3)Gal(b1-4)GlcNAc
# In short: as §1
# [27] = biological target: Neu5Ac(a2-3)Gal(b1-4)[Fuc(a1-3)]GlcNAc(b1-3)GalNAc
# In short: as §1
# [28] = biological target: Neu5Ac(a2-6)Gal(b1-4)GlcNAc(b1-2)Man(a1-3)[Man(a1-6)]Man(b1-4)GlcNAc(b1-4)GlcNAc
# In short: as §1
# [29] = biological target: Neu5Ac(a2-6)Gal(b1-4)GlcNAc(b1-2)Man(a1-6)[GlcNAc(b1-2)Man(a1-3)]Man(b1-4)GlcNAc(b1-4)GlcNAc
# In short: as §1
# [30] = biological target: Neu5Ac(a2-6)Gal(b1-4)GlcNAc(b1-3)Gal(b1-4)GlcNAc(b1-3)Gal(b1-4)GlcNAc
# In short: as §1
# [31] = biological target: Neu5Ac(a2-6)Gal(b1-4)GlcNAc(b1-3)GalNAc
# In short: as §1
binder,measurement,setting,value
Gal 2 (Canis lupus) (protein) MSGKFEVMNMDMKLGGTLKIKGKIAGDADGFVINLGQGSDKLNLHFNPRFHESVIVCNSRNWGQEQRDKHMCFSPGSEVKFTVTFENDGFKVKLPDGHQLTFPNRLGHSHLSYLGVQGGLKVSSFKIE,glycan array binding signal (z-score),[1],-0.028
same,glycan array binding signal (z-score),[2],0.019
same,glycan array binding signal (z-score),[3],1.43
same,glycan array binding signal (z-score),[4],0.046
same,glycan array binding signal (z-score),[5],-0.156
same,glycan array binding signal (z-score),[6],0.795
same,glycan array binding signal (z-score),[7],0.409
same,glycan array binding signal (z-score),[8],0.681
same,glycan array binding signal (z-score),[9],15.5
same,glycan array binding signal (z-score),[10],6.28
same,glycan array binding signal (z-score),[11],0.088
same,glycan array binding signal (z-score),[12],-0.339
same,glycan array binding signal (z-score),[13],-0.173
same,glycan array binding signal (z-score),[14],0.082
same,glycan array binding signal (z-score),[15],0.339
same,glycan array binding signal (z-score),[16],0.14
same,glycan array binding signal (z-score),[17],0.051
same,glycan array binding signal (z-score),[18],0.099
same,glycan array binding signal (z-score),[19],-0.068
same,glycan array binding signal (z-score),[20],-0.157
same,glycan array binding signal (z-score),Gal4S(b1-4)GlcNAc,1.7
same,glycan array binding signal (z-score),Gal6S(b1-3)GlcNAc,-0.457
same,glycan array binding signal (z-score),[21],0.131
same,glycan array binding signal (z-score),GalNAc(b1-4)GlcNAc,-0.029
same,glycan array binding signal (z-score),GlcA(b1-3)GlcNAc,2.91
same,glycan array binding signal (z-score),[22],-0.278
same,glycan array binding signal (z-score),[23],1.2
same,glycan array binding signal (z-score),[24],-0.114
same,glycan array binding signal (z-score),Man(a1-3)[Man(a1-6)]Man,0.15
same,glycan array binding signal (z-score),[25],-0.369
same,glycan array binding signal (z-score),[26],0.01
same,glycan array binding signal (z-score),[27],1.21
same,glycan array binding signal (z-score),[28],-0.076
same,glycan array binding signal (z-score),[29],-0.361
same,glycan array binding signal (z-score),[30],-0.293
same,glycan array binding signal (z-score),[31],0.102
